Here are results for 30 molecules from PubChem BioAssay.

A number with no mark means an inactive call. Active and inactive are the calls of the source.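 Rule for the calls, unless noted: active = luciferase signal above three times the same-plate solvent-only control wells; inactive = the rest.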

The target of one assay is NAD(+) hydrolase SARM1 (Homo sapiens) (UniProt Q6SZW1). The experiment in a line: blocking NAD cleavage by SARM1 SAM-TIR – cell lysate, NAD-Glo luminescence (AID 1508614;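 active = compound whose remaining NAD level is above about 45 nM, limit read from the data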;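 note: higher remaining NAD means stronger inhibition of SARM1 NADase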). The settings on record: SAM-TIR HEK293T lysate NADase, at 1 µM, active compounds read high.
Sequence of NAD(+) hydrolase SARM1 (Homo sapiens) (Q6SZW1 whole entry, looked up): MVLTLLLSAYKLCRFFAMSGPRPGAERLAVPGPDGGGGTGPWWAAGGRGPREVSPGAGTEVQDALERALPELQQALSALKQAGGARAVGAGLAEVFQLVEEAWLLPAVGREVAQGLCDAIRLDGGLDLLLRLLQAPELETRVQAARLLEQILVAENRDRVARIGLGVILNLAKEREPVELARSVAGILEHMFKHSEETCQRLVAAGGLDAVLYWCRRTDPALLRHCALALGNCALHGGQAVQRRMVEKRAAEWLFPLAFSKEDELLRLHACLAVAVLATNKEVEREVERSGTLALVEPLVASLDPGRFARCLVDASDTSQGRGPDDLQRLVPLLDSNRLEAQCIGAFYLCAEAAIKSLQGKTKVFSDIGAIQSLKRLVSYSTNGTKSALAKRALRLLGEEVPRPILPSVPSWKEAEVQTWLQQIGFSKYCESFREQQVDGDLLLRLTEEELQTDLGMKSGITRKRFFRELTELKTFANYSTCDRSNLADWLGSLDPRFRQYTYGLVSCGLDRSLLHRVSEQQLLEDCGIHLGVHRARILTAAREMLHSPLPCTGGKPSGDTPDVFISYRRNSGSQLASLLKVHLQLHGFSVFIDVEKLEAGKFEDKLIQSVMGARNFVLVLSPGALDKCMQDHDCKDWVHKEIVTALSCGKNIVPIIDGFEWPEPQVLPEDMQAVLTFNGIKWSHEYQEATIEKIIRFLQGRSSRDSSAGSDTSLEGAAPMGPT
For the molecule `C[C@H](N)[C@H](O)c1ccc(O)c(O)c1`, the remaining NAD is 10 nM.
For `S=C=NCc1ccccc1`, the remaining NAD is 10 nM.
`ClC1C(Cl)C(Cl)C(Cl)C(Cl)C1Cl` (stereo unspecified): the remaining NAD was 10 nM.
For the molecule `C=CCC1(C(C)CCC)C(=O)N=C(S)NC1=O` (stereo unspecified), the remaining NAD is 10 nM.
As for `O=C1C=C2C=C[C@@H]3C[C@@]2(O1)[C@H]1CCCCN31`, the remaining NAD is 10 nM.
With `CCCCCCCCCCCCCCCC[n+]1ccccc1`, the remaining NAD is 10 nM.
As to `CC(N)Cc1ccc(O)cc1` (stereo unspecified), the remaining NAD was 10 nM.
Take `CC[C@@H]1C(=O)OC[C@@H]1Cc1cncn1C`: the remaining NAD was 10 nM.
Consider `O=[N+]([O-])c1cc([As](=O)(O)O)ccc1O`, for which the remaining NAD is 10 nM.
For `CCOP(=S)(OCC)Oc1nc(Cl)c(Cl)cc1Cl`, the remaining NAD is 10 nM.
`CN1CCc2cc3c(cc2C1O)OCO3` (stereo unspecified): the remaining NAD was 10 nM.
For the molecule `CNC(C)C(O)c1ccccc1` (stereo unspecified), the remaining NAD was 10 nM.
Regarding `CN(C)[C@@H]1C(=O)C(C(N)=O)=C(O)[C@@]2(O)C(=O)C3=C(O)c4c(O)ccc(Cl)c4[C@@](C)(O)[C@H]3C[C@@H]12`, the remaining NAD is 10 nM.

Another assay deals with Mitogen-activated protein kinase 7 (Homo sapiens) (UniProt Q13164). In words: Gal4-ERK5 driven luciferase induction – cell-based, HTS, primary screen (AID 1508626).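 Note: luciferase driven by Gal4-ERK5 fusion binding five Gal4 sites before minimal TATA.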 The settings on record: HeLa Gal4-ERK5 transactivation, 18 h, at 5 µM, active compounds read high.
Sequence of Mitogen-activated protein kinase 7 (Homo sapiens) (Q13164 whole entry, looked up, the tested form may be a part): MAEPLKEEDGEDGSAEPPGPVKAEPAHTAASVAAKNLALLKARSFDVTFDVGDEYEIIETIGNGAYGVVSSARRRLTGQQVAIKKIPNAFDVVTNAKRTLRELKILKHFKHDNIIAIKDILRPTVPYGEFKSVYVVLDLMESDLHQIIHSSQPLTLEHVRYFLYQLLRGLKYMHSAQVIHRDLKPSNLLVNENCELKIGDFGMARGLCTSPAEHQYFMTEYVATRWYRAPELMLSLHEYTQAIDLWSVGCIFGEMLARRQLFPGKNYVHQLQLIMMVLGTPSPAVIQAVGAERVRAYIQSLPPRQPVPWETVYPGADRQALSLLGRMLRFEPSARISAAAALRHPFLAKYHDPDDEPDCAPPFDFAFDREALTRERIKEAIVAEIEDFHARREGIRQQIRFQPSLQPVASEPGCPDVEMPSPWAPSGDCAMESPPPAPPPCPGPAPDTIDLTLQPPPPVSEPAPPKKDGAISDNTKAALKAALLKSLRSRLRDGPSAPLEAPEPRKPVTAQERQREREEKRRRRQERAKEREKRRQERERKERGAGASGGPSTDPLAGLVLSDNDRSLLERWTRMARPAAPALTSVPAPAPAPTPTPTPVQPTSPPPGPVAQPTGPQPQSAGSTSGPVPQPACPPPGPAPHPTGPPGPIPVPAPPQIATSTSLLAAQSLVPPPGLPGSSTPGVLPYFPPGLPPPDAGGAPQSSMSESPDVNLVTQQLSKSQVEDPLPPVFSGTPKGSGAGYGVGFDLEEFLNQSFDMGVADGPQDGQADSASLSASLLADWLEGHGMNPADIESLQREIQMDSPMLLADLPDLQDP
In the case of `COc1cc(OC)c(OC)cc1C=O`, the luciferase signal was 156 AU.
The same measure, in the same setting: then `C[C@H](N)[C@H](O)c1ccc(O)c(O)c1`, with 16 AU; and `S=C=NCc1ccccc1`, with 168 AU (active); and `CC[N+]1(C)CCCC(OC(=O)C(O)(c2ccccc2)c2ccccc2)C1` (stereo unspecified), with 84 AU.
Still for that read-out and setting: then `CC1=NCCc2c1[nH]c1cc(O)ccc21`, with 64 AU.
On the same count and under the same terms, then `ClC1C(Cl)C(Cl)C(Cl)C(Cl)C1Cl` (stereo unspecified), with 192 AU.
Turning to `O=C(O)CC[N+](=O)[O-]`, the luciferase signal was 152 AU.
For `C=CCC1(C(C)CCC)C(=O)N=C(S)NC1=O` (stereo unspecified), the luciferase signal is 84 AU.
On to `O=C1C=C2C=C[C@@H]3C[C@@]2(O1)[C@H]1CCCCN31`, for which the luciferase signal is 92 AU.
On to `CCCCCCCCCCCCCCCC[n+]1ccccc1`, for which the luciferase signal is 96 AU.
On to `OC1CCCCC1N1CCC(c2ccccc2)CC1` (stereo unspecified), for which the luciferase signal is 60 AU.
As to `CC[C@@H]1C(=O)OC[C@@H]1Cc1cncn1C`, the luciferase signal is 44 AU.
Still for that read-out and setting: then `COc1cc2c(cc1OC)C(C)NCC2` (stereo unspecified), with 36 AU.
With `CC1(C)C2CC(=O)[C@]3(C)C(CC[C@@]4(C)[C@H](c5ccoc5)OC(=O)C5OC543)[C@@]2(C)[C@@H](O)C[C@H]1O` (stereo partly specified), the luciferase signal was 80 AU.
Take `O=[N+]([O-])c1cc([As](=O)(O)O)ccc1O`: the luciferase signal was 44 AU.
On the same count and under the same terms, the result for `COc1cc2ccc(=O)oc2c2ccoc12` reads 64 AU.
As for `COc1ccc2c(c1O)-c1c(OC)c(OC)cc3c1[C@H](C2)N(C)CC3`, the luciferase signal is 72 AU.
With `COc1ccc2c(c1)[nH]c1c(C)nccc12`, the luciferase signal is 124 AU.
Turning to `NC(N)=NOCC[C@H](N)C(=O)O`, the luciferase signal is 84 AU.
Same read-out and setting: then `COC1=C[C@@H]2[C@@H]3Cc4ccc(OC)c(O)c4[C@]2(CCN3C)CC1=O`, with 72 AU.
As to `O=C1C=CC(=O)c2c(O)cccc21`, the luciferase signal was 52 AU.
Take `NCCc1c[nH]c2ccccc12`: the luciferase signal is 44 AU.
Consider `CN[C@@H](C)[C@@H](O)c1ccccc1`, for which the luciferase signal was 36 AU.
Take `COc1ccc2c3c([nH]c2c1)C(C)=NCC3`: the luciferase signal was 68 AU.
Consider `CN1CCc2cc3c(cc2C1O)OCO3` (stereo unspecified), for which the luciferase signal was 52 AU.
Turning to `CNC(C)C(O)c1ccccc1` (stereo unspecified), the luciferase signal is 24 AU.
`CN(C)[C@@H]1C(=O)C(C(N)=O)=C(O)[C@@]2(O)C(=O)C3=C(O)c4c(O)ccc(Cl)c4[C@@](C)(O)[C@H]3C[C@@H]12`: the luciferase signal is 60 AU.
As to `CC1=C(O)C(=O)C=C2C1=CC=C1[C@@]2(C)CC[C@@]2(C)[C@@H]3C[C@](C)(C(=O)O)CC[C@]3(C)CC[C@]12C`, the luciferase signal was 360 AU.
